In PubChem BioAssay:
The source made the active and inactive calls. Unless noted, how the calls were made is not given here.

How the values were obtained:
[1] = test system: Wnt5a (protein binding on small-molecule microarray); experiment: small molecules binding Wnt5a protein – biophysical, small-molecule microarray, 635/667 nm fluorescence, primary screen (AID 1142); conditions: 635 nm fluorescence, higher = more signal;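 further: fluorescence read at 667 nm with signal to noise per printed feature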
[2] = ATP-based viability of Huh7 replicon cells – cell-based, CellTiter-Glo luminescence, basal, 48 h, cytotoxicity control for HCV replication inhibitor project, primary screen (AID 1143); conditions: higher = more signal, called active from +8 up or from −8 down;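 further: Huh7 hepatoma cells carrying a hepatitis C replication reporter with no stimulus; test concentration not given here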
[3] = Pseudomonas biofilm growth suppression – PAO1 strain, BacTiter-Glo luminescence, LB-PBS, primary screen (AID 1144); conditions: P. aeruginosa PAO1 biofilm, 12 h, higher = more signal
[4] = basal CRE-LacZ reporter activity in PC12 – cell-based, unstimulated, primary screen (AID 1145); conditions: no forskolin, luminescence, 4.5 h, higher = more signal, called active from +8 up or from −8 down
[5] = forskolin-driven CRE-LacZ activity in PC12 – cell-based, CRE-LacZ reporter, forskolin-stimulated, primary screen (AID 1146); conditions: luminescence, 4.5 h, higher = more signal, called active from +8 up or from −8 down;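 further: PC12 cells with 6xCRE LacZ reporter stimulated by forskolin 10 µM; beta-galactosidase reporter signal reflecting CREB driven transcription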
[6] = target: Streptavidin (Streptomyces avidinii) (UniProt P22629); experiment: compounds binding control protein streptavidin – biophysical, small-molecule microarray, 635/667 nm fluorescence, artefact control for SMM compound annotation, primary screen (AID 1147); conditions: higher = more signal;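 further: signal reflects streptavidin binding to arrayed compounds as a control protein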
Chain of Streptavidin (Streptomyces avidinii) (P22629 whole entry, looked up): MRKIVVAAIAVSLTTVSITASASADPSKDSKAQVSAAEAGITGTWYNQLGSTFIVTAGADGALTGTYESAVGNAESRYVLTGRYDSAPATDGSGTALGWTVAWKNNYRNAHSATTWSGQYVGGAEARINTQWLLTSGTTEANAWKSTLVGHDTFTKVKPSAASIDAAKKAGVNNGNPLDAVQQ

[7] = probe aInhba binding on compound microarray – biochemical, small-molecule microarray, 635/667 nm fluorescence, primary screen (AID 1148); conditions: higher = more signal;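 further: score merges 667nm spot fluorescence with signal-to-noise for antibody binding to printed compounds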
Torsin-1A (Homo sapiens) [8] = target: Torsin-1A (Homo sapiens) (UniProt O14656); experiment: TOR1A wild-type binding on microarray – cell lysate, small-molecule microarray, lysate, 635/667 nm, primary screen (AID 1149); conditions: COS7 hTOR1A-WT lysate, 635 nm fluorescence, higher = more signal
Chain of Torsin-1A (Homo sapiens) (O14656 whole entry, looked up): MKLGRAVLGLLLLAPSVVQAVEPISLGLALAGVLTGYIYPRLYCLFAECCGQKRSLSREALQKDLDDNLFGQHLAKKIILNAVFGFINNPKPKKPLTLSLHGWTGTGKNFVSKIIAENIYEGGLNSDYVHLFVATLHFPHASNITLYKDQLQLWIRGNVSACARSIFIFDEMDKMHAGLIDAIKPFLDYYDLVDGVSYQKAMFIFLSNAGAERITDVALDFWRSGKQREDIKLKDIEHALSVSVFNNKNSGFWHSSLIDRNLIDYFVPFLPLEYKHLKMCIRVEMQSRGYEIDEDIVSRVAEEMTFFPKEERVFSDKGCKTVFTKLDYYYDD

Torsin-1A (Homo sapiens) [9] = target: Torsin-1A (Homo sapiens) (UniProt O14656); experiment: torsin A mutant lysate binding on microarrays – cell lysate, small-molecule microarray, COS7 lysate, 635/667 nm fluorescence, primary screen (AID 1150); conditions: COS7 hTOR1A mutant lysate, 635 nm fluorescence, higher = more signal;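 further: score pools 667 nm emission and signal to noise measuring lysate protein binding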
[10] = test system: Sonic hedgehog protein (Shh); experiment: Sonic hedgehog microarray binding compounds – biochemical, small-molecule microarray, 635/667 nm fluorescence, primary screen (AID 1151); conditions: 635 nm fluorescence, higher = more signal;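 further: Shh protein binding to compounds spotted on small-molecule microarray slides; score combines spot fluorescence intensity with signal-to-noise across triplicate slides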
[11] = optical density shifts of acrAB sulA E. coli – strain DRC41, OD650, 48 h, E. coli filamentation inducer project, primary screen (AID 1152); conditions: higher = more signal, called active from +8 up or from −8 down;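 further: E. coli MC1000 strain DRC41 lacking acrAB efflux pump and sulA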
[12] = probe aLefty1 binding on compound microarray – biochemical, small-molecule microarray, 635/667 nm fluorescence, primary screen (AID 1153); conditions: higher = more signal;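 further: score merges spot fluorescence with signal-to-noise ratio from the scanned slide images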
[13] = plasmodial surface anion channel blockers, osmotic lysis – cell-based, P. falciparum Indochina, OD700, 1 h, primary screen (AID 1154); conditions: P. falciparum Indochina infected RBC osmotic lysis, higher = more signal, called active from +8 up or from −8 down
[14] = plasmodial surface anion channel blockers, osmotic lysis – cell-based, P. falciparum Indochina, OD700, 2 h, primary screen (AID 1155);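 further: lysis reports solute entry through the parasite surface anion channel PSAC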; conditions: P. falciparum Indochina infected erythrocytes, higher = more signal, called active from +8 up or from −8 down
[15] = changes in parasitized red cell lysis, either direction – P. falciparum Indochina, OD700, 3 h, PSAC antagonist project, primary screen (AID 1156); conditions: P. falciparum-infected erythrocytes, osmotic lysis, higher = more signal, called active from +8 up or from −8 down
[16] = plasmodial surface anion channel blockers, osmotic lysis – cell-based, P. falciparum Indochina, OD700, 18 h, primary screen (AID 1157); conditions: P. falciparum Indochina infected erythrocytes, osmotic lysis OD700, 18 h; higher = more signal, called active from +8 up or from −8 down
[17] = S6 kinase pathway phospho-S6 level changes – cell-based, A549, cytoblot, luminescence, serum-stimulated, primary screen (AID 1158); conditions: 5 h, higher = more signal;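 further: serum-stimulated A549 lung adenocarcinoma cells; signal is phosphorylated S6 detected by cytoblot immunostaining with HRP secondary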
[18] = target: NADPH oxidase 2 (Homo sapiens) (UniProt P04839); experiment: compounds shifting NOX2 Amplex Red fluorescence – cell-based, HEK293-NOX2, PMA-stimulated, NOX inhibitor project, primary screen (AID 1159); conditions: 45 min, higher = more signal, called active from +8 up or from −8 down; further: test concentration not given here
Chain of NADPH oxidase 2 (Homo sapiens) (P04839 whole entry, looked up): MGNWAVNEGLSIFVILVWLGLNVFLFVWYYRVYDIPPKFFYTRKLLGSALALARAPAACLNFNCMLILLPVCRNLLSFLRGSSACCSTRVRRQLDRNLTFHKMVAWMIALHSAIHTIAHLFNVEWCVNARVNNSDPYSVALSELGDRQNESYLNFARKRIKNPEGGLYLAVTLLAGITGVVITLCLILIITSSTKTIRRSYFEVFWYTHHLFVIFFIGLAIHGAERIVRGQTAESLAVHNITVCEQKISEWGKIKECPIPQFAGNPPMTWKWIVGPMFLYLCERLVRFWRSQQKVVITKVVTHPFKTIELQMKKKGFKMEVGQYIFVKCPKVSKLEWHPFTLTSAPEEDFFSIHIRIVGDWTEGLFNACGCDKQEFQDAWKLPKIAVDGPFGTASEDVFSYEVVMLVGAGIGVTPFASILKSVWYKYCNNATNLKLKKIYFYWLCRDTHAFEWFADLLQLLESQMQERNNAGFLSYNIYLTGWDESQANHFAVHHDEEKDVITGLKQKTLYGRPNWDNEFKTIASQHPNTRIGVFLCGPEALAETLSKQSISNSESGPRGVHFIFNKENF

[19] = target: NADPH oxidase 4 (Homo sapiens) (UniProt Q9NPH5); experiment: compounds shifting NOX4 Amplex Red fluorescence – cell-based, HEK293-NOX4, tetracycline-induced, NOX inhibitor project, primary screen (AID 1160); conditions: HEK293-NOX4, Amplex Red H2O2 fluorescence, 45 min; higher = more signal, called active from +8 up or from −8 down
Chain of NADPH oxidase 4 (Homo sapiens) (Q9NPH5 whole entry, looked up): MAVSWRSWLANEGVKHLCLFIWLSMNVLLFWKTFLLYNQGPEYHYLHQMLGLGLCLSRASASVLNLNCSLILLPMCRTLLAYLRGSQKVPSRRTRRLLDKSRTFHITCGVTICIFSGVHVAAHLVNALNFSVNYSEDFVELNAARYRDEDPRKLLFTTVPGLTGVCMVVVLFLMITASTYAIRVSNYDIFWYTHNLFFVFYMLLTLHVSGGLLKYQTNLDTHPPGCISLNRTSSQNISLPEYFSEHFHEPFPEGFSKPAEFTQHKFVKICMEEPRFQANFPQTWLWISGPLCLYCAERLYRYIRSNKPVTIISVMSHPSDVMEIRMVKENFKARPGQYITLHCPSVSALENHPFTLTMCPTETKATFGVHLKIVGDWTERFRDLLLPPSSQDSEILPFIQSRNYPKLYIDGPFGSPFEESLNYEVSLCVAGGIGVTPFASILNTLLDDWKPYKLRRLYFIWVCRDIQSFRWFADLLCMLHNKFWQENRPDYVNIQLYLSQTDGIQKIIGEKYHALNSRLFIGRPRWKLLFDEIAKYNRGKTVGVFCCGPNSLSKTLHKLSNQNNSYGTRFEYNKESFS

[20] = target: NADPH oxidase 5 (Homo sapiens) (UniProt Q96PH1); experiment: compounds shifting NOX5 Amplex Red fluorescence – cell-based, HEK293-NOX5, NOX inhibitor project, primary screen (AID 1161); conditions: HEK293-NOX5, ionomycin, 45 min, higher = more signal
Chain of NADPH oxidase 5 (Homo sapiens) (Q96PH1 whole entry, looked up): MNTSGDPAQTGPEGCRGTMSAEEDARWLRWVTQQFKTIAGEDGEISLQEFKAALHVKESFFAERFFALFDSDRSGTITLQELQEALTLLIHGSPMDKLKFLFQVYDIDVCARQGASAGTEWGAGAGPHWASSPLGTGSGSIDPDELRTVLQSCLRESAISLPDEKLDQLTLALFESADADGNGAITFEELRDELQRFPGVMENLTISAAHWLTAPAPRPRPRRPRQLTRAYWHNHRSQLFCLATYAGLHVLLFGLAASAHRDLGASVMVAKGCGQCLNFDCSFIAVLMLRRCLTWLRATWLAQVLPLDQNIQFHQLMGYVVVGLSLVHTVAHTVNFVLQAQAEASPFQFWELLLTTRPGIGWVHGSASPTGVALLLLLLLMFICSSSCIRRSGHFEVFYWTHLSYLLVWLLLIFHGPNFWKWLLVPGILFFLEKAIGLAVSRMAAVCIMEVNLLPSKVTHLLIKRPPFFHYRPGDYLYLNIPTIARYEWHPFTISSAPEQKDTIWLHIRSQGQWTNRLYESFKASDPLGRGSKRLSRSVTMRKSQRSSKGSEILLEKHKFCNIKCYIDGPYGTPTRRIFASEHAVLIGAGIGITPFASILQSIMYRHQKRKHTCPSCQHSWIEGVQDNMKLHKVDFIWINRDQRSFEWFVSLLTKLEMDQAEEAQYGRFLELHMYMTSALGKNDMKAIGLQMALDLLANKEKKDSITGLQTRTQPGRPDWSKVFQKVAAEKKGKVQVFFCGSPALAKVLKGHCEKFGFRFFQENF

SMILES: CN(C)CCCC[C@@H]1NC(=O)[C@H]2C[C@@H](C(=O)O)[C@@H](c3ccc(O)cc3)N2C1=O
- composite z-score [1]: 0.938
- z-score [2]: -2.41 (inactive)
- z-score [3]: 0.294 (inactive)
- z-score [4]: 0.419 (inactive)
- z-score [5]: -0.457 (inactive)
- composite z-score [6]: 3.44
- composite z-score [7]: 1.98
- composite z-score (Torsin-1A (Homo sapiens) [8]): 2.77
- composite z-score (Torsin-1A (Homo sapiens) [9]): 3.27
- composite z-score [10]: 2.17
- z-score [11]: 2.2 (inactive)
- composite z-score [12]: 2.57
- z-score [13]: 3.21 (inactive)
- z-score [14]: 0.73 (inactive)
- z-score [15]: -2.43 (inactive)
- z-score [16]: -0.849 (inactive)
- z-score [17]: 0.651
- z-score [18]: 0.485 (inactive)
- z-score [19]: -1.06 (inactive)
- z-score [20]: 1.4

SMILES: COCCCNC(=O)[C@@]1(CCS(=O)(=O)c2ccccc2)COC(c2ccc(OCCCO)cc2)=N1
- composite z-score [1]: 0.612
- z-score [2]: -0.0036 (inactive)
- z-score [3]: 0.86 (inactive)
- z-score [4]: 0.918 (inactive)
- z-score [5]: -0.387 (inactive)
- composite z-score [6]: 2.53
- composite z-score [7]: 0.271
- composite z-score (Torsin-1A (Homo sapiens) [8]): 1.29
- composite z-score (Torsin-1A (Homo sapiens) [9]): 1.49
- composite z-score [10]: -0.334
- z-score [11]: 1.08 (inactive)
- composite z-score [12]: 0.87
- z-score [13]: 29.2 (active)
- z-score [14]: 24.6 (active)
- z-score [15]: 0.764 (inactive)
- z-score [16]: 4.31 (inactive)
- z-score [17]: -0.131
- z-score [18]: -0.556 (inactive)
- z-score [19]: 0.25 (inactive)
- z-score [20]: 0.0637

SMILES: COC(=O)[C@H](Cc1ccccc1)N1CC2=CCCC=C[C@@H]2[C@H]1[C@H](O)Cc1ccccc1
- composite z-score [1]: -0.0279
- z-score [2]: -1.02 (inactive)
- z-score [3]: 1.09 (inactive)
- z-score [4]: 2.4 (inactive)
- z-score [5]: 1.07 (inactive)
- composite z-score [6]: 0.916
- composite z-score [7]: -0.0332
- composite z-score (Torsin-1A (Homo sapiens) [8]): -0.214
- composite z-score (Torsin-1A (Homo sapiens) [9]): -0.371
- composite z-score [10]: 0.848
- z-score [11]: -0.53 (inactive)
- composite z-score [12]: 0.315
- z-score [13]: 1.31 (inactive)
- z-score [14]: 0.492 (inactive)
- z-score [15]: 0.429 (inactive)
- z-score [16]: 0.256 (inactive)
- z-score [17]: -0.232
- z-score [18]: -0.286 (inactive)
- z-score [19]: -0.477 (inactive)
- z-score [20]: -0.647

SMILES: CN(C)C(=O)[C@@]1(Cc2ccccc2CN=[N+]=[N-])COC(c2ccc(OCCCO)cc2)=N1
- composite z-score [1]: 0.0037
- z-score [2]: -3.16 (inactive)
- z-score [3]: -0.632 (inactive)
- z-score [4]: -1.34 (inactive)
- z-score [5]: -1.65 (inactive)
- composite z-score [6]: -0.0988
- composite z-score [7]: -0.0288
- composite z-score (Torsin-1A (Homo sapiens) [8]): -0.184
- composite z-score (Torsin-1A (Homo sapiens) [9]): 0.715
- composite z-score [10]: -1.22
- z-score [11]: 2.37 (inactive)
- composite z-score [12]: 0.236
- z-score [13]: 25.9 (active)
- z-score [14]: 11.1 (active)
- z-score [15]: 4.63 (inactive)
- z-score [16]: 1.67 (inactive)
- z-score [17]: 0.0188
- z-score [18]: -4.96 (inactive)
- z-score [19]: -1.37 (inactive)
- z-score [20]: -3.41

SMILES: COCCCNC(=O)[C@@]1(Sc2ccc(C)cc2)CC(=O)N(Cc2ccccc2C(F)(F)F)[C@@H]1c1ccc(CO)cc1I
- composite z-score [1]: -0.249
- z-score [2]: -0.818 (inactive)
- z-score [3]: 0.86 (inactive)
- z-score [4]: -0.0888 (inactive)
- z-score [5]: 0.421 (inactive)
- composite z-score [6]: -0.503
- composite z-score [7]: -0.111
- composite z-score (Torsin-1A (Homo sapiens) [8]): -1.5
- composite z-score (Torsin-1A (Homo sapiens) [9]): -0.642
- composite z-score [10]: -1.02
- z-score [11]: 0.0516 (inactive)
- composite z-score [12]: 0.112
- z-score [13]: 2.06 (inactive)
- z-score [14]: 0.786 (inactive)
- z-score [15]: 0.385 (inactive)
- z-score [16]: 0.377 (inactive)
- z-score [17]: -0.248
- z-score [18]: 0.843 (inactive)
- z-score [19]: -1.01 (inactive)
- z-score [20]: 2.49

SMILES: COC(=O)C(CC#Cc1ccc2c(c1)[C@]1(C(=O)N2)[C@H](C(=O)NC[C@H](O)c2ccccc2)[C@H]2C(=O)O[C@H](c3ccccc3)[C@H](c3ccccc3)N2[C@@H]1c1ccccc1OCCO)C(=O)OC
- composite z-score [1]: 0.649
- z-score [2]: -6.04 (inactive)
- z-score [3]: -1.21 (inactive)
- z-score [4]: -0.671 (inactive)
- z-score [5]: -0.276 (inactive)
- composite z-score [6]: 0.703
- composite z-score [7]: 0.0154
- composite z-score (Torsin-1A (Homo sapiens) [8]): 0.326
- composite z-score (Torsin-1A (Homo sapiens) [9]): 0.506
- composite z-score [10]: 1.32
- z-score [11]: 1.52 (inactive)
- composite z-score [12]: -0.0559
- z-score [13]: 4.2 (inactive)
- z-score [14]: 0.574 (inactive)
- z-score [15]: 0.725 (inactive)
- z-score [16]: -0.124 (inactive)
- z-score [17]: 1.46
- z-score [18]: 0.504 (inactive)
- z-score [19]: -0.421 (inactive)
- z-score [20]: -2.45

SMILES: CCCC#C[Si](O[C@H](CC)c1cn(Cc2ccccc2)nn1)(C(C)C)C(C)C
- composite z-score [1]: 0.24
- z-score [2]: -1.01 (inactive)
- z-score [3]: 0.171 (inactive)
- z-score [4]: -0.374 (inactive)
- z-score [5]: 0.04 (inactive)
- composite z-score [6]: 1.72
- composite z-score [7]: 0.0541
- composite z-score (Torsin-1A (Homo sapiens) [8]): 0.732
- composite z-score (Torsin-1A (Homo sapiens) [9]): 0.563
- composite z-score [10]: 1.27
- z-score [11]: 0.991 (inactive)
- composite z-score [12]: 0.687
- z-score [13]: 0.708 (inactive)
- z-score [14]: 0.3 (inactive)
- z-score [15]: -0.929 (inactive)
- z-score [16]: 0.358 (inactive)
- z-score [17]: 0.113
- z-score [18]: 0.442 (inactive)
- z-score [19]: -0.11 (inactive)
- z-score [20]: 0.521

SMILES: O=C1O[C@@H](c2ccccc2)[C@@H](c2ccccc2)N2[C@@H](c3ccc(OCCO)cc3)[C@]3(C(=O)Nc4ccc(C#CCCO)cc43)[C@@H](C(=O)O)[C@H]12
- composite z-score [1]: 0.529
- z-score [2]: -0.579 (inactive)
- z-score [3]: -0.155 (inactive)
- z-score [4]: -0.761 (inactive)
- z-score [5]: -0.0408 (inactive)
- composite z-score [6]: 1.84
- composite z-score [7]: 1.34
- composite z-score (Torsin-1A (Homo sapiens) [8]): 0.892
- composite z-score (Torsin-1A (Homo sapiens) [9]): 0.203
- composite z-score [10]: 0.688
- z-score [11]: 0.624 (inactive)
- composite z-score [12]: 1.31
- z-score [13]: 1.93 (inactive)
- z-score [14]: -0.0017 (inactive)
- z-score [15]: 0.88 (inactive)
- z-score [16]: -0.097 (inactive)
- z-score [17]: -0.197
- z-score [18]: 2.08 (inactive)
- z-score [19]: 0.716 (inactive)
- z-score [20]: 1.1

SMILES: C=CCC(OC(C)=O)[C@@H]1[C@@H](N(Cc2cccc3ccccc23)C(=O)Cc2ccc(OC)cc2)c2cc(OCCCO)ccc2N1C(=O)c1ccc2ccccc2c1 (stereo not given in full)
- composite z-score [1]: -0.186
- z-score [2]: -3.04 (inactive)
- z-score [3]: -0.719 (inactive)
- z-score [4]: 0.0458 (inactive)
- z-score [5]: -0.383 (inactive)
- composite z-score [6]: 0.172
- composite z-score [7]: -0.152
- composite z-score (Torsin-1A (Homo sapiens) [8]): 0.794
- composite z-score (Torsin-1A (Homo sapiens) [9]): -0.118
- composite z-score [10]: 0.239
- z-score [11]: 0.808 (inactive)
- composite z-score [12]: 0.147
- z-score [13]: 0.79 (inactive)
- z-score [14]: -0.443 (inactive)
- z-score [15]: -0.214 (inactive)
- z-score [16]: -0.691 (inactive)
- z-score [17]: 1.2
- z-score [18]: -2.11 (inactive)
- z-score [19]: -1.24 (inactive)
- z-score [20]: -0.827
